Screening data from PubChem BioAssay.
ALDH1A1 inh: ALDH1A1 (human) enzyme inhibition; P00352; Purified ALDH1A1, NADH fluorescence, propionaldehyde substrate; Potency, µM (top dose mostly 75.3 µM), without a hit: top-dose activity, negative = inhibition, most hits filed as inhibitors; 220,000 compounds, 7.3% hits; AID 1030;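 further: potency means the concentration at half of the fitted maximal effect; plate controls were no enzyme wells and a reference inhibitor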
HPGD inh: inhibitors of human 15-hydroxyprostaglandin dehydrogenase (HPGD); purified HPGD, NADH fluorescence kinetic, PGE2 substrate; P15428; 150,000 compounds, 4.3% hits; Potency, µM, for inactives: at the top dose activity change, negative = inhibition, actives largely listed as inhibitors; AID 894; further: potency means the concentration at half of the fitted maximal effect
Target sequence (P15428 whole entry, looked up): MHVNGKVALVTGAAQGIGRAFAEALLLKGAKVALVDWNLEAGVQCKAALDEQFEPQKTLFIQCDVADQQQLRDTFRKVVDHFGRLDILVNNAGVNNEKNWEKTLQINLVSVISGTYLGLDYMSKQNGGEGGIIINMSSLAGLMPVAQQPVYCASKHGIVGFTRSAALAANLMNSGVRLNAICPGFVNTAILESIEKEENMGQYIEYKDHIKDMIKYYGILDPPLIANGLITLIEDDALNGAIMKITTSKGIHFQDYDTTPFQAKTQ
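NADH formation kinetics: reaction with 30 uM PGE2 and 1 mM NAD+ (final), 20 nM enzyme, Tris-HCl pH 8 with Tween 20, after 15 min compound preincubation at room temperature. Fluorescence change, last versus first of five reads.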
PNC inhibitor: blocks assembly of the perinucleolar compartment; 140,000 compounds, 3.1% hits; activity change (PNC), negative = inhibition, % at 10 µM; PC3M PTB-GFP, PNC prevalence imaging, 16 h; stronger effect = lower value; AID 2417;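 active means readout at or below -70, meaning at least 70% loss of cells showing the perinucleolar compartment, a nuclear body marking cancer cells; inconclusive means readout between -30 and a set limit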;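 further: plate controls were DMSO wells for no effect and camptothecin positive control wells for full effect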
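PC3M cells stably expressing PTB-GFP, 750–1000 cells/well, treated 16 h at 37 °C with compound (23 nl of library stock), in duplicate. After paraformaldehyde fixation and Hoechst stain, imaged at 20x; PNC prevalence scored by image analysis.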
* hit, by the source's call; ? = inconclusive; / = not tested or not shown; ! = not active in a repeat; [ ] = dose if it differs, or a comment. An excerpt weighted towards active compounds, which were near 11% of everything screened. Unless noted, the call rests on the fitted dose curve; in most records, active means well fitted inhibition curve with a large enough effect (not every such curve was filed as active); inconclusive means small, poorly fitted or top-dose-only effect, or another doubt; inactive means no such curve, though single readings can be large or run the other way. Unless noted, on the % scale 0 is the no-effect control and ±100 the full control effect.

SMILES	ALDH1A1 inh	HPGD inh	PNC inhibitor
CN1CCN(Cc2c(O)ccc3cc(Br)ccc23)CC1	25.1µM*	/	/
COc1ccccc1Oc1coc2c(CN(C)C)c(O)ccc2c1=O	?	?	64.9
COc1cccc(C2=CC(c3cccc(OC)c3OC)n3nnnc3N2)c1 (configuration not stated)	?	-25.6%	-86.6*
CN(C)Cc1cc(C(C)(C)C)c(O)c(C(C)(C)C)c1	?	-1.9%	2.9
COc1ccccc1CN(Cc1cc2c(C)ccc(C)c2[nH]c1=O)Cc1nnnn1Cc1ccco1	14.1µM*	-7.4%	19.0
COc1cc2cc(CN(Cc3cccs3)C(=S)Nc3cccc(C)c3)c(=O)[nH]c2cc1OC	?	-26.1%	-113.0*
CC#CCN1c2ccccc2[C@]23C[C@@H](C(=O)OC)N(C(=O)c4cccs4)C2=NC(C(=O)OC)=C(C(=O)OC)[C@H]13	7.4%[13.5 µM]	-1.2%	/
O=C(/C=C/c1ccc([N+](=O)[O-])cc1)NCc1cccs1	?	-13.1%	-6.0
CCc1nc2ccccc2c(=O)n1NC(=O)c1c(O)c2cccc3c2n(c1=O)CCC3	15.6%	-13.4%	-83.4*
O=C(Nc1cccc(F)c1)N1CC2(CCN(S(=O)(=O)c3ccccc3)CC2)C1	0.4%	-7.4%	/
Cc1ccc(NC(=O)C2CCN(c3cnccn3)CC2)cc1C	-6.9%	/	/
Cc1noc(C)c1-c1cc(NC2CC2)ncn1	-5.9%	-3.5%	/
COC(=O)c1cccc(NC(=O)CSc2nnc(COc3ccccc3)n2C)c1	-3.7%	-21.3%	-126.1*
CC1=C(C(=O)Nc2ccc(Cl)cc2)C(c2cccs2)n2nnnc2N1 (configuration not stated)	5.01µM*	-9.8%	-26.6
COc1c2occc2c(OC)c2c(=O)cc(C)oc12	0.7%	28.2µM*!	19.7
CCOC(=O)c1c(NC(=O)CSc2nc3c(c(=O)n(C)c(=O)n3C)n2C(C)C)sc(C)c1C	-2.7%	-6.5%	?
CCOC(=O)c1c(NC(=O)CN2C(=O)CN(C)C2=O)sc(C)c1C	7.7%	/	/
CCOC(=O)c1c(C)nc2c(c1-c1cc(OC)ccc1OC)C(=O)c1ccccc1-2	-9.9%	-25.1%	?
O=C(O)CCCNC(=O)c1cccc(C(=O)NCCCC(=O)O)n1	0.4%	-6.0%	14.8
CC1CCN(S(=O)(=O)c2ccc(N=NC3=C(O)CC(C)(C)CC3=O)cc2)CC1	?	-10.9%	18.6
CCOc1cc(NC(=O)c2cccs2)c(OCC)cc1NC(=O)CCC(=O)NCC1CCCO1 (configuration not stated)	-4.8%	/	/
CCc1ccccc1N1CSC2=C(C#N)C(c3cc(OC)c(OC)cc3OC)CC(=O)N2C1 (configuration not stated)	?	7.94µM*	10.7
O=[N+]([O-])c1ccc(/C=N/NC(=S)Nc2ccccc2F)o1	?	-12.0%	?
CCn1c(SCC(=O)Nc2nnc(C)s2)nnc1-c1ccncc1	8.0%	-10.2%	-8.9
O=C(c1cccc(S(=O)(=O)N2CCc3ccccc32)c1)N1CCN(c2ccccn2)CC1	12.6µM*	/	/
SMILES	ALDH1A1 inh	HPGD inh	PNC inhibitor
CN=C1SC(C(=O)Nc2ccccc2Cl)CC(=O)N1c1ccc(OC(F)(F)Cl)cc1 (configuration not stated)	3.5%	/	/
CCOC(=O)C1CCN(S(=O)(=O)c2ccc(OCC(=O)OC)cc2)CC1	7.4%	2.8%	?
COc1ccccc1C(=O)Nc1ccc(Br)cc1C	-14.2%	/	/
Cc1ccc(-c2csc3n[nH]c(=S)n23)cc1	?	28.2µM*	?
Nc1ncnc(Nc2ccc(S(N)(=O)=O)cc2)n1	-3.1%	/	/
O=C1OCCC1Sc1ncnc2sc3c(c12)CCC3 (configuration not stated)	-7.0%	-19.4%	237.5
COc1ccc(C2=CC(c3ccc(C)cc3)n3nnnc3N2)cc1 (configuration not stated)	?	?	-1.2
CCOC(=O)N1CCN(CC(O)c2ccc3cc[nH]c3c2)CC1 (configuration not stated)	-3.2%	-7.7%	-20.2
CCOC(=O)CC1=NN(c2ccccc2)C(=O)/C1=C\c1ccc(OC)cc1OC	?	28.2µM*	-18.5
CN1CCN(C2=Cc3ccccc3Sc3cc(F)c(F)cc32)CC1	0.2%	25.1µM*	-87.6*
COc1cc(/C=C(\C#N)C(=O)NCCc2ccccc2)cc(OC)c1O	-2.2%	/	/
NC(N)=NS(=O)(=O)c1ccc(NC(=S)NC(=O)c2sc3ccccc3c2Cl)cc1	?	-6.6%	?
Nc1nc2ncc(-c3ccsc3)c(N)n2n1	-3.6%	/	/
CC(C)CNC(=O)CCCc1ccccc1	-4.6%	14.1µM*	11.9
CCN(CC)c1ccc(NC(=O)COc2ccccc2C#N)cc1S(=O)(=O)Nc1ccccc1OC	-8.9%	3.55µM*	-18.7
CN(C)CCNC(C(=O)Nc1cccc(C(F)(F)F)c1)c1ccccc1 (configuration not stated)	2.0%	/	/
Cc1nc(N2CCN(Cc3ccc4c(c3)OCO4)CC2)nc2c1C(=O)CC(c1ccco1)C2 (configuration not stated)	?	-15.9%	26.8
CCOc1ccccc1N1CC(C(=O)Nc2ccc3c(c2)OCCO3)CC1=O (configuration not stated)	-3.1%	/	/
CCOc1cccc(/C=N/NC(=O)CC2C(=O)NN=C2C)c1O (configuration not stated)	0.0%	/	/
Cc1ccc2c(c1)C=CC(C)(C)S2(=O)=O	2.1%	-2.4%	-27.8
O=C(CSC1=NCCS1)Nc1cccc2ccccc12	?	14.1µM*	17.3
COC(=O)C1CSc2[nH]c(=O)sc2C1c1ccc(OC)c(OC)c1 (configuration not stated)	7.94µM*	3.4%	81.7
OCc1ccnc2c(O)cccc12	-3.6%	-8.8%	-6.5
FC(F)(F)c1ccc(Oc2ccc3ccccc3c2Br)nc1	8.7%	-15.4%	?
O=C1CC(N2CCN(C3CC(=O)N(CCc4ccccc4)C3=O)CC2)C(=O)N1CCc1ccccc1 (configuration not stated)	-21.8%	-3.9%	-27.0
SMILES	ALDH1A1 inh	HPGD inh	PNC inhibitor
O=c1c(/C=N/Nc2ccccc2)c(Sc2nnnn2-c2ccccc2)nc2ccccn12	2.1%	-3.5%	13.2
O=C(CCc1ccc(S(=O)(=O)NCCc2ccccc2)cc1)NCc1ccco1	5.01µM*	-11.7%	-16.3
Clc1cccc2c1CN(C1=NCCN1)C2	3.5%	1.4%	/
CCN1C(=O)CSc2ccc(C(=O)NC3CCCCC3)cc21	12.6µM*	-3.8%	?
CC(C)OCCCN1C=C2C(=O)C(C)(OC(=O)C3CCCC3)C(=O)C=C2C=C1c1ccsc1 (configuration not stated)	?	-5.7%	/
N#CC1=C(N)Oc2cc(O)ccc2C1c1cccnc1 (configuration not stated)	3.9%	/	/
Cc1cc(C)nc(/N=C2\NC(=O)CC(C(=O)O)N2c2ccc(Oc3ccccc3)cc2)n1 (configuration not stated)	-4.8%	12.6µM*	?
Cn1cc(/C=N/Nc2ccccc2)c2ccccc21	8.91µM*	/	/
CCOC(=O)c1nsnc1NCCSC(=N)N	?	?	-24.8
CCc1ccccc1N1CCN(S(=O)(=O)c2cc(OC)ccc2OC)CC1	?	-18.4%	31.8
CCN(C(=O)CSc1nnnn1C)c1c(N)n(Cc2ccccc2)c(=O)[nH]c1=O	13.3%	/	/
COc1cc2c(cc1NC(=O)C(C)OC(=O)c1ccc(S(=O)(=O)Nc3ccccc3Cl)cc1)oc1ccccc12 (configuration not stated)	1.5%	/	/
O=C(Nc1ccc2c(c1)OCCO2)C1CCN(c2nnnn2-c2ccccc2)CC1	3.55µM*	-3.5%	?
CNC(=O)[C@]1(C)C[C@H]1[C@H](NC(=O)[C@]1(C)C[C@H]1[C@H](NC(=O)OCc1ccccc1)c1ccccc1)c1ccccc1	-14.6%	-8.0%	/
